The entries come from a sample that favours hits as a whole.
PD-1 reverse act: activators reversing PD-1 mediated T-cell inhibition; activation, % (no concentration beside the values); primary human CD4 T cells, PD-L1 beads, CellTiter-Glo 96 h; 29,000 tested, under 10 active; call rule not given here
YB-1 expression: YB-1 expression inhibition; U2OS, qRT-PCR YB-1 vs CDIP delta delta Cp, 16 h; stronger effect = higher value; zero = DMSO, each unit about twofold; delta delta Cp (YB-1 minus CDIP) (concentration not given with the values); hit rate 0.37% among 30,000; AID 434959;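 active = delta delta Cp rounded down to an integer at or above 3, about 3 SD of DMSO wells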;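 also: higher means less YB-1 transcript or more CDIP transcript relative to DMSO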
NOMO-1 viab: STK33 inhibitor candidate reducing NOMO-1 cell viability; NOMO-1 AML viability, CellTiter-Glo luminescence, 72 h; inhibition, % (no concentration beside the values); hit rate 7.5% among 37,000; in the data active = inhibition above about 80%; inconclusive = no clear call, values can overlap the other calls
MITF inh: blocks MITF activity; TRPM1 promoter luciferase, luminescence, 24 h; inhibition, % (concentration not given with the values); hit rate 0.28% among 37,000; AID 2240; in the data active = inhibition above about 85%; inconclusive = no clear call, values can overlap the other calls; inactive = below about 68%;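 also: human melanocyte line stably carrying TRPM1 promoter luciferase reporter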
U2OS ROS induce: raises reactive oxygen species in U2OS cancer cells; U2OS ROS induction, H2DCF-DA fluorescence; ROS induction (% of piperlongumine), % at 10 µM; hit rate 2% among 46,000; AID 624156; in the data active = ROS induction above about 79%, passing the limit was not always enough; inconclusive = no clear call, values can overlap the other calls
Large screens that a line does not name were inactive.

CCOc1cc(/C=C2/SC(=N)N(c3nccs3)C2=O)ccc1OCCN1CCOCC1	NOMO-1 viab 112, U2OS ROS induce 96
C[C@H](CO)N1C[C@H](C)[C@H](CN(C)Cc2ccc(C(F)(F)F)cc2)Oc2ccc(NC(=O)Nc3ccccc3)cc2CC1=O	NOMO-1 viab 86.3 (no result: PD-1 reverse act)
CC(CC(O)C1OC1(C)C)[C@@H]1CCC2(C)C3=CCC4C(C)(C)C(=O)CCC4(C)C3CC[C@@]12C (some centres not stated)	NOMO-1 viab 101 (no result: PD-1 reverse act)
COc1cc(/C=N/NC(=O)c2ccccc2O)cc(OC)c1OC	none (no result: PD-1 reverse act, NOMO-1 viab, MITF inh)
C[C@H](CO)N1C[C@H](C)[C@H](CN(C)Cc2ccc(Cl)c(Cl)c2)Oc2ccc(NC(=O)CCCCCC(=O)Nc3ccccc3N)cc2C1=O	NOMO-1 viab 132.6
C=C1C(=O)OC2CC1C(OC(C)=O)C/C(C)=C\CC/C(C)=C\CC[C@]2(C)O (some centres not stated)	NOMO-1 viab 111, MITF inh inconclusive (no result: PD-1 reverse act)
CC(Oc1ccc(F)cc1)C(=O)NCCN1CCOCC1 (configuration not stated)	none (no result: YB-1 expression)
C[C@@H]1CCCCO[C@H](CN(C)Cc2ccc(C(F)(F)F)cc2)[C@@H](C)CN([C@H](C)CO)C(=O)c2cc(NS(=O)(=O)c3cccs3)ccc2O1	none (no result: PD-1 reverse act)
Cc1ccc(S(=O)(=O)N(C)C[C@H]2Oc3ccc(NS(=O)(=O)c4ccc(Cl)cc4)cc3CC(=O)N([C@@H](C)CO)C[C@H]2C)cc1	U2OS ROS induce 212
O=C(O)CCCCCCC(=O)N/N=C/c1cc(F)ccc1O	none (no result: PD-1 reverse act, NOMO-1 viab, MITF inh)
O=C(COc1ccc(S(=O)(=O)N2CCOCC2)cc1)Nc1ccccc1	none (no result: YB-1 expression)
Cc1ccc(CCN=c2c([N+](=O)[O-])nn(-c3ccc4c(c3)OCCO4)n2O)cc1	none (no result: YB-1 expression)
COc1ccc(C(NC(C)=O)c2ccc3cccnc3c2O)cc1OC (configuration not stated)	NOMO-1 viab 107 (no result: YB-1 expression)
OC(CNC1CCCC1)Cn1c2ccc(Cl)cc2c2cc(Cl)ccc21 (configuration not stated)	NOMO-1 viab 119 (no result: YB-1 expression, U2OS ROS induce)
O=C(COc1ccccc1)Nc1ccc(Cl)cc1C(=O)O	none (no result: PD-1 reverse act, YB-1 expression, U2OS ROS induce)
COc1ccc(-n2c(SCC(=O)NC3CCCCC3)nnc2-c2cccs2)cc1	none (no result: YB-1 expression)
Cc1noc(C)c1NC(=O)N(C)C[C@H]1Oc2ccc(NC(=O)Nc3ccc(F)cc3)cc2C(=O)N([C@@H](C)CO)C[C@@H]1C	none
Cc1ccc(S(=O)(=O)Nc2ccc3c(c2)C(=O)N([C@H](C)CO)C[C@H](C)[C@H](CN(C)C(=O)Nc2ccc(C(F)(F)F)cc2)OCCCC[C@@H](C)O3)cc1	NOMO-1 viab 114
CCN(CC)C(=S)Sc1ncnc2sc3c(c12)CCCC3	NOMO-1 viab 125, U2OS ROS induce 92
CC(C)(C)C(=O)CSc1ncnc2sc3c(c12)CCCC3	none (no result: YB-1 expression)
Cc1ccc2oc(-c3ccc(Cl)c(NC(=O)COc4ccc(C)c(C)c4)c3)nc2c1	none (no result: YB-1 expression)
Cc1sc(NC(=O)COc2ccc(Cl)cc2Cl)c(C(N)=O)c1C	none (no result: PD-1 reverse act, YB-1 expression, U2OS ROS induce)
COC(=O)c1cc(NC(=O)CN(c2ccc(F)c(Cl)c2)S(C)(=O)=O)ccc1Cl	NOMO-1 viab 96 (no result: PD-1 reverse act, YB-1 expression, U2OS ROS induce)
C[C@H]1CN([C@@H](C)CO)C(=O)Cc2cc(NC(=O)CCCCCC(=O)Nc3ccccc3N)ccc2O[C@@H]1CN(C)CC1CCCCC1	NOMO-1 viab 102
O=C(Cn1sc2ccccc2c1=O)N1CCN(c2ccccc2)CC1	none (no result: PD-1 reverse act, YB-1 expression, NOMO-1 viab, MITF inh)
COC(=O)c1ccccc1NC(=O)CN(c1ccc(F)c(Cl)c1)S(C)(=O)=O	none (no result: YB-1 expression)
C[C@@H]1CN([C@H](C)CO)C(=O)c2cc(NC(=O)Nc3cccc4ccccc34)ccc2O[C@@H]1CN(C)Cc1ccc(Oc2ccccc2)cc1	NOMO-1 viab 89 (no result: PD-1 reverse act)
O=C(COC(=O)c1c(C(F)(F)F)cccc1C(F)(F)F)c1ccc(Cl)cc1	NOMO-1 viab 111
C[C@@H]1CN([C@H](C)CO)C(=O)c2cccc(NC(=O)c3ccc(-c4nccs4)cc3)c2O[C@H]1CN(C)Cc1ccc(C(=O)Nc2ccccc2N)cc1	NOMO-1 viab 128, U2OS ROS induce 95
O=S(=O)(c1ccsc1)c1ccsc1	none (no result: PD-1 reverse act, YB-1 expression, NOMO-1 viab, MITF inh)
CC(CNc1ccccc1)C(=Nc1ccccc1)Nc1ccccc1 (configuration not stated)	NOMO-1 viab 118.9
C[C@H](CO)N1C[C@H](C)[C@@H](CN(C)Cc2ccc(-c3ccccc3)cc2)Oc2c(NS(=O)(=O)c3ccc(F)cc3)cccc2C1=O	none (no result: PD-1 reverse act)
C[C@H](CO)N1C[C@H](C)[C@H](CN(C)C(=O)NC2CCCCC2)Oc2ccc(NC(=O)Nc3ccc(C(F)(F)F)cc3)cc2C1=O	none
CC(C)NC(=O)Nc1cccc2c1O[C@H](CN(C)Cc1ccc(C(=O)Nc3ccccc3N)cc1)[C@H](C)CN([C@H](C)CO)C2=O	NOMO-1 viab 119
COC(=O)CCS(=O)(=O)c1cccc2c(S(=O)(=O)CCC(=O)OC)cccc12	NOMO-1 viab 124
CCOC(=O)c1ccccc1NC(=O)C(C)Oc1cc(C)c(Cl)c(C)c1 (configuration not stated)	none (no result: PD-1 reverse act, YB-1 expression, U2OS ROS induce)
C[C@@H]1CN([C@@H](C)CO)C(=O)c2cccc(NC(=O)Nc3ccccc3)c2O[C@H]1CN(C)Cc1ccc(C(=O)Nc2ccccc2N)cc1	NOMO-1 viab 125
Cc1cc(C(=O)Nc2cccc3c2O[C@H](CN(C)S(=O)(=O)c2cccs2)[C@H](C)CN([C@@H](C)CO)C3=O)n(C)n1	YB-1 expression 20.1
O=C(c1ccc2c(Cl)c3c(nc2c1)CCC3)N1CCCC1	none (no result: PD-1 reverse act, YB-1 expression, NOMO-1 viab, MITF inh)
O=S(=O)(NCCCn1ccnc1)c1ccc2ccccc2c1	none (no result: PD-1 reverse act, YB-1 expression, NOMO-1 viab, MITF inh)
COc1ccc(S(=O)(=O)Nc2cncc(C(=O)Nc3ccc(C(F)(F)F)cc3)c2)cc1	none (no result: PD-1 reverse act, YB-1 expression, NOMO-1 viab, MITF inh)
O=C(Nc1ccc([N+](=O)[O-])cc1Cl)c1cc(Cl)ccc1O	NOMO-1 viab 120.1, MITF inh 105.6 (no result: PD-1 reverse act)
COc1ccc(CN(C)C[C@H]2Oc3ccc(NC(=O)c4ccncc4)cc3C(=O)N([C@H](C)CO)C[C@@H]2C)cc1	none
C[C@@H]1CN([C@H](C)CO)C(=O)Cc2cc(NC(=O)CCCCCC(=O)Nc3ccccc3N)ccc2O[C@@H]1CN(C)CC1CCCCC1	NOMO-1 viab 133
O=C(/C=C/c1ccc(O)cc1)OC[C@H]1O[C@@H](Oc2cc(O)c3c(c2)OC(c2ccc(O)cc2)CC3=O)[C@H](O)[C@@H](OC(=O)/C=C/c2ccc(O)cc2)[C@@H]1O (some centres not stated)	NOMO-1 viab 119.8, U2OS ROS induce 165.1
COc1ccc(OC)c(NC(=O)COc2ccc(C(=O)Nc3ccc(C)cc3)cc2)c1	none (no result: YB-1 expression)

High-throughput results as filed in PubChem BioAssay.
